Source: PubChem BioAssay AID1159580 (chemical genetic matrix, 2015)
Screen size: about 5,500 compounds; about 2,000 (36%) were called active. Another 18% or so got no clear call; they are omitted. Rule as the data show it: active = normalized growth mostly below about 0.91 (no sharp cut-off); inconclusive = no clear call, values can overlap the other calls; inactive = mostly above about 0.92. The list shows a part of the results.

Experiment: chemical genetic growth profiling, strain panel (AID 1159580);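 also: tested at 20 µM; growth read once vehicle control cultures reached saturation at 30 °C; 1 = growth at the plate median or of vehicle wells; lower values mean less growth of the strain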
Settings: S. cerevisiae deletion strains, growth OD

Measured: normalized growth

C#CCN[C@H](C)Cc1ccccc1
inactive: locus YAL040C, strain CLN3, active compounds read low 1 | locus YCL061C, strain MRC1 (second series), active compounds read low 0.992 | locus YDR150W, strain NUM1, active compounds read low 0.997 | locus YDR363W, strain ESC2, active compounds read low 1.01 | locus YER002W, strain NOP16, active compounds read low 0.996 | locus YGR078C, strain PAC10, active compounds read low 0.987 | locus YJR075W, strain HOC1, active compounds read low 0.994 | locus YNL128W, strain TEP1, active compounds read low 0.998 | locus YNL153C, strain GIM3, active compounds read low 1 | locus YNL175C, strain NOP13, active compounds read low 0.997 | locus YNL197C, strain WHI3, active compounds read low 0.982 | locus YNL224C, strain SQS1, active compounds read low 0.995 | locus YNL322C, strain KRE1, active compounds read low 0.998 | locus YOR083W, strain WHI5 (second series), active compounds read low 1.03 | locus YPL241C, strain CIN2, active compounds read low 0.999
